From PubChem BioAssay
Only some compounds are listed: those with a hit (about 4.7% of all), similar ones and a draw of the others.
TWEAK-Fn14 inh: blocks TWEAK-Fn14 interaction in a reporter cell assay; TWEAK-stimulated Fn14 reporter cells, luciferase luminescence, 8 h; inhibition, % at 10 µM; hit rate 2% among 360,000; in the data active means inhibition above about 50%
TROY signal inh: blocks TROY-dependent signaling in reporter cells | Q293 LMP1-TROYcd NF-kB luciferase reporter, 4 h | inhibition, % at 10 µM | hit rate 0.98% among 360,000;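 active means compounds whose plate-normalised and pattern-corrected inhibition of the luciferase reporter signal at the single screening dose is 50% or more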
HSP90 refold inh: blocks HSP90-mediated luciferase refolding in reticulocyte lysate | Rabbit reticulocyte lysate, luciferase refolding luminescence, 3 h | inhibition, % at 5.6 µM | hit rate 0.91% among 290,000 | AID 1789;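 active means inhibition above the screen-wide mean plus 3 SD, computed separately per campaign, cut at about 16% in these data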;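 further: inhibitors lower the luminescence because luciferase stays unfolded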
HSF1 inhib: HSF1 inhibition; NIH3T3-HGL HSE-luciferase, MG132-induced, luminescence 8 h; hits give low values; activity change, negative = inhibition, % at 7.5 µM (by protocol); hit rate 0.77% among 300,000;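 active means more than half of replicate wells show activity change below -50%, luminescence cut by over half; inconclusive means some wells, but at most half, below -50%; inactive means no replicate well below -50%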;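 further: luciferase reports HSF-1 transcriptional activity via heat shock element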
LMP1 NFkB inh: Epstein-Barr LMP1 NF-kappaB reporter inhibition; LMP1-induced NF-kappaB luciferase reporter cells, luminescence; inhibition, % at 12.5 µM; hit rate 0.69% among 350,000; in the data active means inhibition above about 41%; inconclusive means no clear call, values can overlap the other calls
HSF1 activator: increases HSF-1 driven luciferase reporter signal; hit rate 1.7% among 300,000; NIH3T3-HGL HSF-1 luciferase reporter, MG132, 8 h; 100% = twice DMSO control signal; activation, % at 9 µM;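 active means mean replicate activation of at least 50% with a set share of replicates each reaching 50%; inconclusive means only one of those two conditions met; inactive means mean below 50% and too few replicates reaching it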
Large screens that a line does not name were inactive.

COc1ccc(NC(=O)C2(C)CCN2C(=O)CC2CCCC2)cc1OC (stereo not given)	none (no result: HSP90 refold inh, HSF1 inhib, LMP1 NFkB inh, HSF1 activator)
COc1ccc(C(=O)Nc2cccc(-c3nnc(-c4ccco4)o3)c2)cc1	TWEAK-Fn14 inh 57
CC(C)=NNc1cnnc2ccc([N+](=O)[O-])cc12	none (no result: HSP90 refold inh, HSF1 inhib, LMP1 NFkB inh, HSF1 activator)
Cc1ccc(S(=O)(=O)CCc2nc3ccccc3[nH]2)cc1	none
CCOC(=O)N/C(N)=N/c1nc2ccccc2s1	HSF1 activator 52.8
COc1ccc(S(=O)(=O)N2CCCCCC2)cc1C(=O)OCc1cccc(OC)c1OC	LMP1 NFkB inh 45.9 (no result: HSP90 refold inh)
Cc1ccc(S(=O)(=O)NC(=NCC(=O)O)c2ccc(F)cc2)cc1	none
CC1(C(=O)NCc2cccs2)CCN1C(=O)Cc1cccc2ccccc12 (stereo not given)	none (no result: HSP90 refold inh, HSF1 inhib, LMP1 NFkB inh, HSF1 activator)
COc1cccc(C(NC(C)=O)c2nc(-c3ccccc3C)cs2)c1 (stereo not given)	none (no result: HSP90 refold inh, HSF1 inhib, LMP1 NFkB inh, HSF1 activator)
COc1ccc(S(=O)(=O)Nc2cccc(S(=O)(=O)N3CCCCC3)c2)cc1	none (no result: HSP90 refold inh, HSF1 inhib, HSF1 activator)
CSCCC1NC(=O)C(C(C)=NNC(N)=O)=C1O (stereo not given)	none (no result: HSP90 refold inh, HSF1 inhib, HSF1 activator)
CC(Oc1ccc(Cl)cc1Cl)c1nc(-c2ccccn2)no1 (stereo not given)	HSF1 activator 76.0
Cc1cc(C)n(Cc2ccc(Cl)cc2Cl)c(=O)c1S(=O)(=O)c1ccccc1	HSF1 activator 59
Cc1ccccc1C(=O)NC(=S)Nc1ccccc1C(F)(F)F	none
O=C(NCc1cccs1)c1ccc2sc(C3=C[C@@H](O)[C@@H](O)[C@@H](CO)O3)nc2c1	none (no result: HSP90 refold inh, HSF1 inhib, LMP1 NFkB inh, HSF1 activator)
CCCCOCCCNc1ncnc2c1[nH]c1ccccc12	TWEAK-Fn14 inh 59.5
COc1ccc(/C=C/C(=O)N(C)C2CCCCC2)cc1Br	none
CC1=NN(c2ccccc2)C(=O)/C1=C/C=C/c1ccccc1	TWEAK-Fn14 inh 95
CS(=O)c1nc(-c2ccc(Br)cc2)cc(-c2ccccc2)c1C#N (stereo not given)	TWEAK-Fn14 inh 55.9, TROY signal inh 74.4, HSF1 activator 56.4
Brc1ccc(-c2nnc(-c3ccco3)o2)cc1	HSF1 activator 63
O=C(Nc1ccc(Cl)cc1)N1CCc2ccccc2C1	HSF1 activator 80
Cc1cccc(C(=O)n2c(=S)nc3ccccn32)c1	TWEAK-Fn14 inh 77
O=C(CN1C(=O)C2C3C=CC(C3)C2C1=O)NCCC1=CCCCC1 (stereo not given)	LMP1 NFkB inh 76
O=C(NCc1ccccc1)C(=O)Nc1nc(C23CC4CC(CC(C4)C2)C3)cs1	none
COC(=O)c1c(NC(=O)c2nn(C)cc2Cl)sc2c1CCCC2	HSF1 activator 58
CCOC(=O)c1c(N2C(=O)C=CC2=O)sc(C)c1C	HSF1 activator 55
CCOc1ccc2nc(SCc3ccc(CC(=O)O)cc3)c(C#N)cc2c1	TROY signal inh 76
O=C1CC(NNc2ccccc2)C(=O)N1c1ccccc1 (stereo not given)	HSF1 activator 63
COCCNC(=O)C1CC(=O)N(C2CCCCC2)C1 (stereo not given)	HSF1 activator 55
CNC(=O)C[C@H]1C(=O)N(c2ccc(OC)cc2)C[C@@H]1CSC	none (no result: HSP90 refold inh, HSF1 inhib, HSF1 activator)
Cc1c(C(c2ccccc2O)c2c(C)n(C)n(-c3ccccc3)c2=O)c(=O)n(-c2ccccc2)n1C	none
COc1ccc(/C(C#N)=C/c2ccccn2)cc1	HSF1 activator 68
CC(=O)c1ccc(N=Nc2ccc(N(C)C)cc2)cc1	TWEAK-Fn14 inh 104, TROY signal inh 54
CCOc1ccc(-c2cc(C(=O)Nc3cccc(C(F)(F)F)c3)[nH]n2)c(C)c1	none (no result: HSP90 refold inh, HSF1 inhib, LMP1 NFkB inh, HSF1 activator)
CCN1CCN(Cc2ccc(NC(=O)c3ccc(C)c(NC(=O)c4nccnc4N)c3)cc2C(F)(F)F)CC1	LMP1 NFkB inh 57 (no result: HSP90 refold inh)
COc1cc(NC(=O)CSc2nnc3ccccn23)cc(OC)c1	none (no result: HSP90 refold inh, HSF1 inhib, HSF1 activator)
CC1=C(C(=O)N(C(C)C)C(C)C)CC(CC(=O)NC2CCCCC2)C(=O)N1Cc1ccc(F)cc1 (stereo not given)	none (no result: HSP90 refold inh, HSF1 inhib, LMP1 NFkB inh, HSF1 activator)
CCN1CCN(Cc2ccc(NC(=O)c3ccc(C)c(NC(=O)c4nccn4C)c3)cc2C(F)(F)F)CC1	LMP1 NFkB inh 47 (no result: HSP90 refold inh)
CCN(CC)C(=O)C1=C(C)N(Cc2ccc(C(C)(C)C)cc2)C(=O)C(CC(=O)NCc2ccco2)C1 (stereo not given)	none (no result: HSP90 refold inh, HSF1 inhib, HSF1 activator)
Cc1ccc(Nc2nc3ccccc3s2)cc1	HSF1 activator 60
CNC(=S)N1CCC(C(=O)c2ccc(Cl)cc2)CC1	none (no result: HSP90 refold inh, HSF1 inhib, HSF1 activator)
CC1(C(=O)N2Cc3ccccc3C2)CCN1C(=O)C1(c2ccc(Cl)cc2)CC1 (stereo not given)	none (no result: HSP90 refold inh, HSF1 inhib, LMP1 NFkB inh, HSF1 activator)
O=C(N/N=C/c1c[nH]c2ccccc12)c1cc(-c2ccc(-c3ccccc3)cc2)n[nH]1	TWEAK-Fn14 inh 67
Cn1nnnc1N=N/C(=N/Nc1ccccc1)c1ccccc1	LMP1 NFkB inh 60
CC(=O)N[C@@H](Cc1c[nH]c2ccccc12)C(=O)NCc1ccccc1	HSF1 activator 65
CN1CCN(c2ccc(-c3cccc4nccn34)cn2)CC1	none (no result: HSP90 refold inh, HSF1 inhib, LMP1 NFkB inh, HSF1 activator)
CC(C)(C)c1ccc2c(c1)N(CC(=O)O)C(=O)CO2	none
O=Cc1ccc([B-](F)(F)F)s1	none (no result: HSP90 refold inh, HSF1 inhib, HSF1 activator)
Cc1ccc(-n2nc(C(=O)NN)c(C)c(C#N)c2=O)cc1Cl	TWEAK-Fn14 inh 71
Cc1ccc2c(CN3CCC(C)CC3)cc(=O)oc2c1C	HSF1 activator 54
CC(C)NC(=O)c1cccc2c(-c3ccc(F)c(F)c3)coc12	none (no result: HSP90 refold inh, HSF1 inhib, LMP1 NFkB inh, HSF1 activator)
Cc1nc2ccccn2c1-c1nnco1	none
CCc1nc2ccc(C(=O)Nc3ccc4c(c3)OCC(=O)N4)cn2c1N(CC)Cc1cccc(Br)c1	none (no result: HSP90 refold inh, HSF1 inhib, LMP1 NFkB inh, HSF1 activator)
CN(C)c1ccc(N=Nc2nccs2)cc1	TWEAK-Fn14 inh 79 (no result: HSP90 refold inh, HSF1 inhib, HSF1 activator)
CN(C)CCN1CCN(C2CN(Cc3cn(Cc4ccc(F)cc4)nn3)S(=O)(=O)C2)CC1 (stereo not given)	none (no result: HSP90 refold inh, HSF1 inhib, LMP1 NFkB inh, HSF1 activator)
CCCc1nc2ccc(C)cn2c1Cc1ccccc1C(F)(F)F	none (no result: HSP90 refold inh, HSF1 inhib, LMP1 NFkB inh, HSF1 activator)
COc1cccc(C(O)c2nc(-c3ccc(Cl)cc3)cs2)c1 (stereo not given)	none (no result: HSP90 refold inh, HSF1 inhib, LMP1 NFkB inh, HSF1 activator)
Cc1cccc(Nc2nnc(SCC(=O)c3c(N)n(C4CC4)c(=O)[nH]c3=O)s2)c1	none (no result: HSP90 refold inh, HSF1 inhib, HSF1 activator)
Cc1ccc(C(=O)Oc2ccccc2N2CCOCC2)cc1	none
COc1ccccc1NC(=S)N(Cc1ccco1)Cc1cc2cc(C)c(C)cc2[nH]c1=O	none
Cc1ccccc1OCC1Cc2c(nc(N)c(C#N)c2N)O1 (stereo not given)	TWEAK-Fn14 inh 58 (no result: TROY signal inh, HSF1 inhib, HSF1 activator)
CCCC(=O)NC(c1ccc(C(C)C)cc1)c1ccc2cccnc2c1O (stereo not given)	HSF1 inhib inconclusive, LMP1 NFkB inh 62
CC(NC(=O)CSc1nc2ccc(N)cc2s1)c1ccccc1 (stereo not given)	TROY signal inh 52
CC(=O)CSc1nnc2c3ccccc3nc(C(C)(C)C)n12	none
CC(C)CNc1ncnc2c1ncn2[C@H]1CN(CCc2ccccc2)C[C@@H](CO)O1	none (no result: HSP90 refold inh, HSF1 inhib, LMP1 NFkB inh, HSF1 activator)
COc1cccc(CN(C)C(=O)c2cccc(S(=O)(=O)Nc3cccc(C)c3)c2)c1OC	none (no result: HSP90 refold inh, HSF1 inhib, HSF1 activator)
